Cy5 interf NS3h – Cy5 fluorescence quenchers or enhancers, artefact control for HCV NS3 helicase inhibitor project, biochemical, ChemBridge library, Cy5 readout. Cy5-dT15 DNA with NS3h, fluorescence interference; actives lie on both sides; signal over control mean, under 1 quenches. fluorescence interference ratio at 100 µM. actives 6% (n = 16,000);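 active = compound fluorescence over control fluorescence at most 0.8, a quencher, or at least a set upper limit, an enhancer; inactive = ratio between 0.8 and the set upper limit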
HCV NS3h FP – HCV NS3 helicase inhibitors, primary screen, biochemical, fluorescence polarization, ChemBridge library | Hepatitis C virus NS3 helicase | NS3h Cy5-dT15 DNA binding | inhibition, % at 100 µM | actives 1.6% (n = 16,000) | AID 687043, 2013;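 active = inhibition above the average over every tested compound plus 3 SD, cut at about 40% in these data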
* = called active by the depositor. A selection: hits, their analogues and other compounds. The true share with any hit is near 6.8%.

For CC(=O)c1ccc(N2CCC(C)CC2)c(F)c1 the results were Cy5 interf NS3h 1.04 and HCV NS3h FP 9.9.
CC(=O)Nc1sc2c(c1C(=O)Nc1ccccc1C)CCC2 was read as Cy5 interf NS3h 0.935 and HCV NS3h FP -4.2.
`COc1ccc(CN2C(=O)NC(=O)/C(=C\C=C\c3ccccc3)C2=O)cc1` gave Cy5 interf NS3h 1.89* and HCV NS3h FP -26.9.
`Cc1cc(C)c(NC(=O)c2ccccc2Br)c(C)c1` gave Cy5 interf NS3h 0.986 and HCV NS3h FP 6.6.
Screening COc1ccc(C(=O)N/C(=C\c2ccc(-c3cccc([N+](=O)[O-])c3)o2)C(=O)NCCCN2CCOCC2)cc1 returned Cy5 interf NS3h 0.772* and HCV NS3h FP 11.1.
For O=C(NCC1CCCO1)C(=O)Nc1ccccc1F (centres undefined) the results were Cy5 interf NS3h 0.986 and HCV NS3h FP 2.3.
Cc1c(-c2ccc(C=O)o2)ccc([N+](=O)[O-])c1C was read as Cy5 interf NS3h 0.982 and HCV NS3h FP 39.9.
For Cc1cc(OCC(=O)Nc2cccnc2)cc(C)c1Cl the results were Cy5 interf NS3h 0.8* and HCV NS3h FP -9.9.
O=C1NC(=S)N/C1=C\c1ccccc1 was read as Cy5 interf NS3h 1.21* and HCV NS3h FP 16.3.
For COc1cccc(CN2CCN(S(C)(=O)=O)CC2)c1OC the results were Cy5 interf NS3h 0.645* and HCV NS3h FP 3.1.
`O=c1/c(=C/c2ccccc2OS(=O)(=O)c2ccccc2[N+](=O)[O-])sc2nc3ccccc3n12` gave Cy5 interf NS3h 0.9 and HCV NS3h FP -2.6.
`O=C(CCCN1C(=O)/C(=C\c2cccs2)SC1=S)Nc1ccccc1O` gave Cy5 interf NS3h 0.972 and HCV NS3h FP 8.0.
COc1ccc2nc(SCC(=O)Nc3ccccc3)[nH]c2c1 was read as Cy5 interf NS3h 0.948 and HCV NS3h FP 4.0.
`COc1ccc(S(=O)(=O)N(CC(=O)Nc2ccccc2C(F)(F)F)Cc2ccccc2)cc1OC` gave Cy5 interf NS3h 0.633* and HCV NS3h FP 14.2.
Screening Nc1ccc(NC(=O)c2ccc(Cl)cc2Cl)c(Cl)c1 returned Cy5 interf NS3h 0.629* and HCV NS3h FP 4.0.
`Cc1ccc(OCC(=O)N2CCC(Cc3ccccc3)CC2)c(C)c1` gave Cy5 interf NS3h 0.905 and HCV NS3h FP 8.8.
For COc1cc(/C=C2\C(=O)NN(c3ccccc3)C2=O)cc(Br)c1OCC(=O)O the results were Cy5 interf NS3h 1.06 and HCV NS3h FP 29.0.
COCCCNC(=O)COc1cccc(C)c1 was read as Cy5 interf NS3h 1.02 and HCV NS3h FP 1.3.
Cn1cc(C=C2C(=O)NC(=S)NC2=O)c2ccccc21 was read as Cy5 interf NS3h 0.997 and HCV NS3h FP -2.4.
For COc1ccc([N+](=O)[O-])cc1-c1ccc(/C=C2\C(=O)NC(=O)N(c3ccc(Cl)cc3)C2=O)o1 the results were Cy5 interf NS3h 1.09 and HCV NS3h FP 20.4.
Screening COc1cc(C(=O)NC(NC(=S)Nc2ccc(C(C)=O)cc2)C(Cl)(Cl)Cl)cc(OC)c1OC (centres undefined) returned Cy5 interf NS3h 0.909 and HCV NS3h FP 5.2.
Screening Cc1ccc(C)c(NCN2C(=O)S/C(=C/c3cccc(Br)c3)C2=O)c1 returned Cy5 interf NS3h 0.982 and HCV NS3h FP 6.6.
For CCOc1cc(/C=C2/SC(=S)N(C)C2=O)cc(Cl)c1OCCOc1ccc(Br)cc1 the results were Cy5 interf NS3h 1.13 and HCV NS3h FP -3.1.
For CCOC(=O)c1c(C)nc2ccc(OC(F)(F)F)cc2c1-c1ccccc1 the results were Cy5 interf NS3h 1.02 and HCV NS3h FP 0.3.
For N/C(Cc1cccc2ccccc12)=N/OC(=O)c1ccco1 the results were Cy5 interf NS3h 1.08 and HCV NS3h FP 16.7.
`COc1ccc(C2CC(C(F)(F)F)n3nc(C(=O)NCc4cccs4)cc3N2)cc1OC` (centres undefined) gave Cy5 interf NS3h 0.91 and HCV NS3h FP -3.4.
For O=C(O)/C=C/C(=O)Nc1ccc(S(=O)(=O)N2CCCCCC2)cc1 the results were Cy5 interf NS3h 0.775* and HCV NS3h FP 9.9.
`Cc1ccc(N2C(=O)c3ccc(C(=O)Nc4ccc(O)cc4)cc3C2=O)cc1C` gave Cy5 interf NS3h 1.01 and HCV NS3h FP -5.8.
Screening CC(C)OC(=O)c1cnn2c(C(F)(F)F)cc(-c3ccc(F)cc3)nc12 returned Cy5 interf NS3h 0.942 and HCV NS3h FP 10.3.
For COc1ccc(OC)c(C(=O)c2c(C)oc3ccc(O)cc23)c1 the results were Cy5 interf NS3h 0.967 and HCV NS3h FP 9.6.
For CCCc1noc(-c2ccccc2Cl)n1 the results were Cy5 interf NS3h 0.763* and HCV NS3h FP 2.2.
Screening CCOC(=O)c1cnc2cc(-c3ccc(C)cc3)[nH]n2c1=O returned Cy5 interf NS3h 1.07 and HCV NS3h FP 5.0.
Screening COc1ccc(C(=O)Nc2ccc(C(C)C)cc2)cc1[N+](=O)[O-] returned Cy5 interf NS3h 0.982 and HCV NS3h FP 7.1.
N/C(=N/OC(=O)c1ccc(Cl)cc1Cl)c1ccc(Cl)cc1 was read as Cy5 interf NS3h 1.05 and HCV NS3h FP 9.1.
COc1cc(/C=C2\SC(=S)N(C)C2=O)ccc1OC(=O)c1cccc(C)c1 was read as Cy5 interf NS3h 1.03 and HCV NS3h FP 14.5.
Screening Cc1ccc(N2C(=O)CC(NC3CCN(Cc4ccccc4)CC3)C2=O)cc1 (centres undefined) returned Cy5 interf NS3h 1.31* and HCV NS3h FP 10.0.
For O=C(/C=C/c1ccco1)NCc1ccc2c(c1)OCO2 the results were Cy5 interf NS3h 0.94 and HCV NS3h FP 2.9.
Screening Cc1csc(NC(=O)c2c(O)c3ccccc3[nH]c2=O)n1 returned Cy5 interf NS3h 1.2* and HCV NS3h FP -0.3.
COc1ccc(C(=O)Nc2ccc(C(N)=O)cc2)cc1[N+](=O)[O-] was read as Cy5 interf NS3h 0.782* and HCV NS3h FP -1.6.
For CCCCOC(=O)c1ccc(NC(C)=O)cc1 the results were Cy5 interf NS3h 0.685* and HCV NS3h FP 11.4.
`O=C(O)/C(=C\c1ccccc1)NC(=O)c1ccccc1` gave Cy5 interf NS3h 1.08 and HCV NS3h FP 0.9.
Cc1ccccc1NC(=O)c1c(NC(=O)C(Cl)(Cl)Cl)sc2c1CCC2 was read as Cy5 interf NS3h 0.681* and HCV NS3h FP 13.0.
For O=C(Nc1ccc(N2CCOCC2)cc1)c1cccc(Cl)c1Cl the results were Cy5 interf NS3h 0.672* and HCV NS3h FP 19.5.
`Cc1ccc(OCCOCCOc2ccc(/C=c3\sc4nc5ccccc5n4c3=O)cc2)cc1` gave Cy5 interf NS3h 1.25* and HCV NS3h FP 9.1.
COc1cc(OC)c([N+](=O)[O-])cc1/C=C(/C#N)C(=O)Nc1ccccc1 was read as Cy5 interf NS3h 1.08 and HCV NS3h FP -0.7.
COc1cccc(C(=O)Nc2cc([N+](=O)[O-])ccc2O)c1 was read as Cy5 interf NS3h 0.962 and HCV NS3h FP -0.3.
Cc1ccsc1/C=C1\SC(=S)N(Cc2ccco2)C1=O was read as Cy5 interf NS3h 1.06 and HCV NS3h FP 7.7.
`CCOC(=O)c1ccc(NC(=O)CN(c2cc(C)cc(C)c2)S(=O)(=O)c2ccccc2)cc1` gave Cy5 interf NS3h 1.12 and HCV NS3h FP 10.0.
O=C1N/C(=N\N=C/c2ccccc2O)SC1Cc1ccccc1 (centres undefined) was read as Cy5 interf NS3h 1.13 and HCV NS3h FP -5.0.
COc1ccc(/C(N)=N\OC(=O)c2cccc(C)c2)cc1 was read as Cy5 interf NS3h 0.986 and HCV NS3h FP 14.9.
